Screening results (PubChem)
Sampled rows, rich in hits. Any-hit rate of the full collection: about 8.8%.
HPGD block: HPGD (human) dehydrogenase inhibition. 150,000 compounds, 4.3% hits. P15428. Potency, µM, for inactives: at the top dose activity change, negative = inhibition, most hits filed as inhibitors. purified HPGD, NADH fluorescence kinetic, PGE2 substrate. AID 894; active = well fitted inhibition curve with a large enough effect, not every such curve was filed as active; inconclusive = small, poorly fitted or top-dose-only effect, or another doubt; inactive = no such curve, though single readings can be large or run the other way; also: % is scaled to controls: 0 for no effect and ±100 for the full control effect
Target sequence (P15428 whole entry, looked up): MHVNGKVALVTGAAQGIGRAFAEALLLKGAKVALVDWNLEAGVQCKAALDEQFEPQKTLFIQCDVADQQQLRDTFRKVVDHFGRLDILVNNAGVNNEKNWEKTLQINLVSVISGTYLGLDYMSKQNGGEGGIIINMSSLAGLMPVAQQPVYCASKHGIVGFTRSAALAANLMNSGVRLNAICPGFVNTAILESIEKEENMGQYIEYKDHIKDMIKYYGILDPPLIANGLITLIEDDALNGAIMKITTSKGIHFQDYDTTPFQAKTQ
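NADH formation kinetics: reaction with 30 uM PGE2 and 1 mM NAD+ (final), 20 nM enzyme, Tris-HCl pH 8 with Tween 20, after 15 min compound preincubation at room temperature. Fluorescence change, last versus first of five reads.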
Lamin A splicing: LMNA splicing modulation; HeLa LMNA splicing GFP/RFP minigene ratio, 48 h; Potency, µM (titrated, usually from 46.1 µM), inactives show top-dose ratio change, negative = inhibition, most hits filed as inhibitors; 200,000 compounds, 0.01% hits; active = well fitted inhibition curve with a large enough effect in the signal ratio, with a control signal flat, not every such curve was filed as active; inconclusive = small, poorly fitted or top-dose-only effect, or effect the other way, or a change in a side signal; the % refers to the signal ratio; also: % is scaled to controls: 0 for no effect and ±100 for the full control effect
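S3 HeLa cells stably expressing lamin A-EGFP splicing minigene plus DsRed2, 600 cells/well, 48 h compound exposure at 37C. Laser-scanning cytometry; analysed as GFP (500-530 nm)/RFP (575-640 nm) total intensity ratio; 0.5% DMSO vehicle.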
ALDH1A1 block: ALDH1A1 (human) enzyme inhibition. Purified ALDH1A1, NADH fluorescence, propionaldehyde substrate. 220,000 compounds, 7.3% hits. Potency, µM (top dose mostly 75.3 µM), for the others: top-dose activity, negative = inhibition, most hits filed as inhibitors. AID 1030; active = well fitted inhibition curve with a large enough effect, not every such curve was filed as active; inconclusive = small, poorly fitted or top-dose-only effect, or another doubt; inactive = no such curve, though single readings can be large or run the other way;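 also: plate controls were no enzyme wells and a reference inhibitor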
Target sequence (P00352 whole entry, looked up): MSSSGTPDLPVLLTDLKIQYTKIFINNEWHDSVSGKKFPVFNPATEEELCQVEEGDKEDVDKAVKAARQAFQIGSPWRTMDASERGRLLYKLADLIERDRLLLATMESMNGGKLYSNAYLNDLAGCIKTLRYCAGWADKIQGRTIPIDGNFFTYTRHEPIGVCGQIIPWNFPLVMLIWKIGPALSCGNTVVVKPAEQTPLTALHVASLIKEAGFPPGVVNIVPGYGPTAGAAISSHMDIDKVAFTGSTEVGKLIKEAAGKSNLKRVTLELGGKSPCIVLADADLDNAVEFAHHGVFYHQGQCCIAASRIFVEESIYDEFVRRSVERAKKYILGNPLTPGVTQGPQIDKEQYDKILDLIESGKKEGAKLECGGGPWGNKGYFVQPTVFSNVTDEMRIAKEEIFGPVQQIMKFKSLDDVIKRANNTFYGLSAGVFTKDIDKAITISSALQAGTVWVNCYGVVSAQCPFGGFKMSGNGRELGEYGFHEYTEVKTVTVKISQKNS
HTT cytoprotect: cytoprotection in Huntington HTT-Q103 PC12 cell model | 230,000 compounds, 0.14% hits | Potency, µM (series often up to 56.4 µM), for the others: cytoprotection (ATP increase), usual class: activators | PC12 HTT-Q103 induced, cytoprotection, ATP luminescence, 40 h; also: % of control where 0% means no effect; nearly all actives have a fitted effect of over 45% in size
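Compounds added alongside 100 nM tebufenozide, which induces toxic Q103 huntingtin exon 1-GFP in stable PC12 cells; surviving cells quantified by luminescent ATP measurement. Medium: phenol red-free DMEM, 5% equine and 5% calf serum.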
HTT aggregate: reduces HttQ103-GFP aggregates in PC12 cells; PC12 HttQ103-GFP aggregates, Acumen cytometry, 40 h; Potency, µM (top dose mostly 46.1 µM), for inactives: at the highest dose activity change, negative = inhibition, usual class: inhibitors; 220,000 compounds, 1.1% hits; AID 1688; also: % is scaled to controls: 0 for no effect and ±100 for the full control effect; nearly all actives have a fitted effect of over 60% in size
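Quantitative HTS on tebufenozide-induced (100 nM) PC12 cells stably expressing polyQ103 Huntingtin exon 1–GFP. Reduction of bright GFP aggregates, detected by laser scanning cytometry after lysis, identified actives across the titration.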
The depositor's hits bear a star; ? = inconclusive; . = not tested or not shown; ! = not active in a repeat; [ ] = dose if it differs, or a comment. Unless noted, calls follow the shape of the dose curve; as a rule, active = well fitted curve in the direction sought with a large enough effect; inconclusive = small, poorly fitted or top-dose-only effect, or another doubt; inactive = no such curve, though single readings can be large; an effect the other way counts as inactive or inconclusive. Potency is read from the fitted curve at half-maximal effect.

SMILES	HPGD block	Lamin A splicing	ALDH1A1 block	HTT cytoprotect	HTT aggregate
O=C(OCC(=O)c1c[nH]c2ccccc12)c1ccc([N+](=O)[O-])s1	.	.	0.71µM*	-7%	19%
CC(=O)Nc1ccc(NC(=O)CSc2nnc(-c3ccco3)n2Cc2ccco2)cc1	-10%	-9%	20µM*	-25%	29%
N#CC(=NCCO)C1=C(O)c2ccccc2C1=O	-3%	.	7%[13.5 µM]	3%[10 µM]	.
CC(Oc1ccccc1Cl)C(=O)/C=C/N(C)C (stereo not given)	14µM*	-4%	-3%	-11%	4%
COc1ccc(CNC(=O)c2ccccc2SC)cc1	6.3µM*	0%	6%	16%	6%
COC(=O)c1ccc(NC(=O)c2nn(C)c3c2CS(=O)(=O)c2ccccc2-3)cc1	.	-27%[46 µM]	.	.	.
CCCCCC(=O)NNC1CC(=O)N(c2ccccc2)C1=O (stereo not given)	.	.	.	25%[10 µM]	3%[9.22 µM]
Nc1ncc(S(=O)(=O)NCc2ccccc2)cn1	.	8%[46 µM]	.	.	.
CCN(CC)S(=O)(=O)c1ccc(N2CCCC2)c(NC(=O)Cc2ccc(OC)cc2)c1	.	.	1.1µM*	.	11%
C=C(C)CSc1nc2nc(C)c(Br)cc2[nH]1	14µM*	0%	-7%	-1%	-5%
COC(=O)C1=C(C)N(CCc2ccccc2)C(=O)C1(NS(=O)(=O)c1ccc(NC(C)=O)cc1)C(F)(F)F (stereo not given)	-17%	-4%	20µM*	-3%	26%
CN(C)Cc1c(-c2ccc(Cl)cc2)nc2ccccn12	.	.	4%	-38%	0.032µM*
O=C(NCc1ccccn1)c1ccc(=O)oc1	-22%	0%	?	-79%[10 µM]	2.8µM*
Cc1ccc(-c2nn(-c3ccccc3)cc2NC(=O)CCl)cc1	.	?	20µM*	-134%	?
Cn1c(=O)[nH]c(=O)c2c1nc(N1CCCC1)n2CCCSc1nnnn1-c1ccccc1	-12%	?	11µM*	-2%[10 µM]	8%
CCc1cnc2c(c1SCc1ccccc1C)c(=O)n(C)c(=O)n2C	.	-7%[46 µM]	.	.	.
CSc1nc(NCCOCCO)c2sc3nc(-c4ccco4)c4c(c3c2n1)CCC4	?	6%	?	-10%	?
C/C(=N\N1CCN(c2ccccc2)CC1)c1ccncc1	.	3%[46 µM]	13%	5%[10 µM]	-26%[9.22 µM]
CCOc1ccc(Nc2nc(Cc3nnc(SCC(=O)c4ccc(C)c(C)c4)o3)cs2)cc1	-10%	?	12%	-16%	10µM*
O=C1N/C(=N\N=C\c2cccs2)SC1Cc1cccc(Cl)c1Cl (stereo not given)	-12%	?	11%	?	11µM*
CCOCC(=O)N1CCN(c2ccc([N+](=O)[O-])cc2)CC1	.	-10%	22µM*	18%[10 µM]	?
COC1CCCCC1NS(=O)(=O)c1ccc(Cl)cc1 (stereo not given)	-8%	7%	-3%	-5%	-12%
O=C1c2ccccc2C(=O)N1CCCCN(C(=O)c1cccc([N+](=O)[O-])c1)c1ccc(Cl)cc1	-21%	0%	3.2µM*	-24%	-26%
O=C(CCl)Nc1ccccc1C(=O)c1ccccc1	.	0%[46 µM]	25µM*	24%[10 µM]	-2%
CN(C)CCC[C@@H]1c2ccccc2Oc2ccc(C(F)(F)F)cc21	-2%	.	10%[13.5 µM]	6%[10 µM]	.
SMILES	HPGD block	Lamin A splicing	ALDH1A1 block	HTT cytoprotect	HTT aggregate
COc1cc(OC)cc(N(C(=O)c2ccco2)C(C(=O)NC2CCCC2)c2ccc(N(C)C)cc2)c1 (stereo not given)	1%	6%	?	-2%	4%
CCc1n[nH]c(=S)n1/N=C/c1cc(Br)c(OC)cc1OC	7.9µM*	?	11%	.	3%
CCCCNC(=S)Nc1ccc2nc3n(c(=O)c2c1)CCCCC3	14µM*	?	-14%	16%[10 µM]	2%
Cc1cc(C)cc(CC(Cc2nc3ccccc3[nH]2)c2nc3ccccc3[nH]2)c1 (stereo not given)	2%	?	3%	-11%[10 µM]	22µM*
COCCn1nnnc1SCC(=O)c1ccc(F)cc1	-9%	-6%	-4%	16%[10 µM]	13%
Nc1c(N2CCCC2)cc(Cl)c2nonc12	.	-19%	?	-23%[0.074 µM]	-15%
COc1cc(Cl)c(C)cc1NC(=O)c1ccc(S(C)(=O)=O)cc1	.	-11%[46 µM]	5%	-93%	3%
O=C(CSCc1ccc(Cl)cc1)NN=C1CCCCCC1	-14%	-3%	14µM*	15%[10 µM]	4%
COc1cc(OC)c(NC(=O)CCc2nc(C3=CCN(Cc4cccc(Cl)c4)CC3)no2)cc1Cl	.	-5%[46 µM]	.	.	.
O=C(c1ccc(Cl)c(F)c1F)N1CCCC1	20µM*	5%	12%	-9%	-4%
COC(=O)c1ccc(NC(=O)NCCn2nnc3cc(S(=O)(=O)N(C)C)ccc32)cc1	.	-2%[46 µM]	.	.	.
O=C(CCSc1ccc(Cl)cc1)NN=C1CCCCCC1	.	.	11µM*	9%	-4%
CC(CCc1ccccc1)NC(=O)CNC(=S)N(Cc1cccs1)C1CCCC1 (stereo not given)	.	.	?	-82%	?
c1ccc(Nc2ncnc3ccc(-c4cccnc4)cc23)cc1	-22%	?	-2%	-51%	.
CC1=C(/C=C/C(C)=C/C=C/C(C)=C/CO)C(C)(C)CCC1	0%	.	25µM*!	10µM*!	-5%
CCOC(=O)COc1c(Br)cc(/C=C2\SC(=O)N(CC(=O)N3CCCC3)C2=O)cc1OC	-11%	-11%	22µM*	-22%[10 µM]	6%
COc1cc(/C=C2\SC(=N)N(c3ccc4c(c3)OCO4)C2=O)cc(OC)c1O	4µM*	-2%	9%	.	26%
CCCN1C(=O)/C(=C/c2ccco2)SC1=Nc1ccc(OC)cc1	-6%	8%	13µM*	-24%	24%
COc1cc(OC)c(NC2(c3ccccc3)C(=O)c3ccccc3C2=O)cc1Cl	.	13%[46 µM]	.	.	.
COC(C#CCCN(C)C)(c1ccccc1)c1ccccc1	-6%	-2%	?	-2%[10 µM]	-6%
COc1ccc2cc(C(c3nnnn3CCc3ccccc3)N3CCCC(C)C3)c(=O)[nH]c2c1 (stereo not given)	-9%	0%	32µM*	7%	8%
O=C(COC(=O)c1cc([N+](=O)[O-])ccc1NCCO)c1ccccc1	-19%	-6%	25µM*	2%[10 µM]	5%
Cc1cc2c(cc1S(=O)(=O)NCc1ccc(F)cc1)OCC(=O)N2	.	0%[46 µM]	.	.	.
CN(C)S(=O)(=O)c1cc(NC(=O)CN2CCCc3ccccc32)ccc1Cl	.	9%[9.22 µM]	8.9µM*	-34%	?
N#Cc1cccc(-c2nc3cnc(Oc4cccc(Cl)c4)nc3n(C3CC3)c2=O)c1	.	?	25µM*	?	.
COc1ccc(S(=O)(=O)N2CCSC2c2ccccc2)cc1 (stereo not given)	-19%	?	25µM*	-1%[10 µM]	-9%
O=C(CN1CCOCC1)N1CCc2ccccc2C(c2ccccc2)C1 (stereo not given)	-13%	?	14µM*	-15%	-10%
COCC(=O)N1CCC2(CCCN(C(=O)Nc3ccc(OC)cc3)C2)CC1	-7%	.	-1%	?	.
CCOc1ccc(NC(=O)c2ccc3nc(C(C)C)oc3c2)cc1	.	-6%[46 µM]	.	.	.
c1ccc(-c2ccccn2)nc1	-11%	?	3%	5%[1.9 µM]	8%
